Data: the supplement of paper PMC10849652
The full data set covers some 8,800 targets. This sample favours those with a hit. About 0.5% of all pairs of compound and target were hits.

Tests used:
Assay in all cases: log2 fold change, soluble protein after heating vs DMSO (PISA); higher = thermal stabilisation; K562 lysate, 10 uM; active = over 0.2 and 3.5 SD of the protein, either way, in both replicates (recomputed)
vemurafenib = compound: CCCS(=O)(=O)Nc1ccc(F)c(C(=O)c2c[nH]c3ncc(-c4ccc(Cl)cc4)cc23)c1F [vemurafenib]
In short: (§1)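 Quantification was by TMTpro 16plex LC-MS/MS with equalised channel sums, applied to the supernatant after 21,000xg for 90 min. Samples were crude K562 extract at 1 mg/mL protein in PBS pH 7.4 with 1 mM MgCl2, treated with 10 μM compound for 30 min, heated for 3 min across 48°C-58°C, pooled and brought to 0.5% NP-40 at 4°C. Values are log-two fold changes in thermal stability relative to solvent controls, from duplicates.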

[1] = compound: CCCS(=O)(=O)Nc1ccc(F)c(C(=O)c2c[nH]c3ncc(Cl)cc23)c1F
In short: as §1

barasertib = compound: CCN(CCCOc1ccc2c(Nc3cc(CC(=O)Nc4cccc(F)c4)[nH]n3)ncnc2c1)CCOP(=O)(O)O [barasertib]
In short: as §1

[2] = compound: CC[C@@H]1C(=O)N(C)c2cnc(Nc3ccc(C(=O)NC4CCN(C)CC4)cc3OC)nc2N1C1CCCC1
In short: as §1

volasertib = compound: CC[C@@H]1C(=O)N(C)c2cnc(Nc3ccc(C(=O)N[C@H]4CC[C@H](N5CCN(CC6CC6)CC5)CC4)cc3OC)nc2N1C(C)C [volasertib]
In short: as §1

[3] = compound: CCn1c(C(=O)N(C2CC2)C2CC2)cc2c3c(ncn3C)c(Nc3cc(C)n(C)n3)nc21
In short: as §1

[4] = compound: CCn1cc(-c2ccnc3[nH]c(-c4cccc(CN(C)C)c4)cc23)c(-c2ccc(NC(=O)N(C)C)cc2)n1
In short: as §1

[5] = compound: CN1CCC(CNc2ccc3ncc(-c4cccc(OC(F)(F)F)c4)n3n2)CC1
In short: as §1

saracatinib = compound: CN1CCN(CCOc2cc(OC3CCOCC3)c3c(Nc4c(Cl)ccc5c4OCO5)ncnc3c2)CC1 [saracatinib]
In short: as §1

sotrastaurin = compound: CN1CCN(c2nc(C3=C(c4c[nH]c5ccccc45)C(=O)NC3=O)c3ccccc3n2)CC1 [sotrastaurin]
In short: as §1

alvocidib = compound: CN1CC[C@H](c2c(O)cc(O)c3c(=O)cc(-c4ccccc4Cl)oc23)[C@H](O)C1 [alvocidib]
In short: as §1

Tubastatin A = compound: CN1CCc2c(c3ccccc3n2Cc2ccc(C(=O)NO)cc2)C1 [Tubastatin A]
In short: as §1

[6] = compound: CNC(=O)C1=CC=CC=C1NC2=NC(=NC=C2Cl)NC3=C(C=C(C=C3)N4CCOCC4)OC
In short: as §1

defactinib = compound: CNC(=O)c1ccc(Nc2ncc(C(F)(F)F)c(NCc3nccnc3N(C)S(C)(=O)=O)n2)cc1 [defactinib]
In short: as §1

[7] = compound: CNc1nc(-c2ccc3c(N)n[nH]c3c2)cc(N2C[C@@H](C(=O)NC3CCCCC3)CC[C@H]2C)n1
In short: as §1

encorafenib = compound: COC(=O)N[C@@H](C)CNc1nccc(-c2cn(C(C)C)nc2-c2cc(Cl)cc(NS(C)(=O)=O)c2F)n1 [encorafenib]
In short: as §1

[8] = compound: COC(=O)[C@H](CCSC)NC(=O)C1=C(C=C(C=C1)NC[C@H](CS)N)C2=CC=CC=C2
In short: as §1

alisertib = compound: COc1cc(Nc2ncc3c(n2)-c2ccc(Cl)cc2C(c2c(F)cccc2OC)=NC3)ccc1C(=O)O [alisertib]
In short: as §1

[9] = compound: COc1cc2nc(-c3cc(F)ccc3O)nc(N[C@@H]3CNC[C@H]3C(C)(C)O)c2cc1OC
In short: as §1

gefitinib = compound: COc1cc2ncnc(Nc3ccc(F)c(Cl)c3)c2cc1OCCCN1CCOCC1 [gefitinib]
In short: as §1

Measured: log2 fold change

SPATA5L1 (UniProt Q9BVQ7)
inactive: vemurafenib 0.03 | [1] 0.015 | barasertib 0.052 | [2] -0.058 | volasertib -0.135 | [3] 0.014 | [4] -0.023 | [5] 0.012 | saracatinib 0.024 | sotrastaurin 0.015 | alvocidib 0.022 | Tubastatin A -0.16 | [6] 0.019 | defactinib 0.036 | [7] 0.23 | encorafenib 0 | [8] -0.061 | alisertib 0.024 | [9] -0.052 | gefitinib -0.013

SLC39A11 (UniProt Q8N1S5)
Sequence of UniProt Q8N1S5 (Q8N1S5 whole entry, looked up): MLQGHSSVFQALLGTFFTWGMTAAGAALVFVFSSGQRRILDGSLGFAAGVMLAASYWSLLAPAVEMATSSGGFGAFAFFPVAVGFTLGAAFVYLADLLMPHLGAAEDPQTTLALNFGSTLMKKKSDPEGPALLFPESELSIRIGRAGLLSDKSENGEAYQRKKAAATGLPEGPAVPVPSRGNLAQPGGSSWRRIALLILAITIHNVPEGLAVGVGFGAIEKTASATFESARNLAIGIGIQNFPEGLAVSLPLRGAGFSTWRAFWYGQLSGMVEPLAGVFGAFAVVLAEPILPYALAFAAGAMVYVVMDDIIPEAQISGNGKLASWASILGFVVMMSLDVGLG
inactive: vemurafenib -0.082 | [1] 0.073 | barasertib -0.126 | [2] 0.067 | volasertib 0.011 | [3] 0.028 | [4] -0.043 | [5] 0.147 | saracatinib -0.108 | sotrastaurin -0.009 | alvocidib -0.02 | Tubastatin A -0.065 | [6] 0.107 | defactinib 0.338 | [7] -0.111 | encorafenib -0.059 | [8] -0.23 | alisertib -0.047 | [9] 0.097 | gefitinib 0.059

SMC2 (UniProt O95347)
inactive: vemurafenib 0.002 | [1] 0.007 | barasertib -0.001 | [2] -0.033 | volasertib -0.047 | [3] -0.002 | [4] 0.134 | [5] -0.121 | saracatinib 0.005 | sotrastaurin 0.014 | alvocidib 0.039 | Tubastatin A -0.087 | [6] -0.004 | defactinib -0.003 | [7] -0.022 | encorafenib -0.005 | [8] 0.047 | alisertib 0.005 | [9] 0.003 | gefitinib -0.003

SSU72 (UniProt Q9NP77)
Sequence of UniProt Q9NP77 (Q9NP77 whole entry, looked up): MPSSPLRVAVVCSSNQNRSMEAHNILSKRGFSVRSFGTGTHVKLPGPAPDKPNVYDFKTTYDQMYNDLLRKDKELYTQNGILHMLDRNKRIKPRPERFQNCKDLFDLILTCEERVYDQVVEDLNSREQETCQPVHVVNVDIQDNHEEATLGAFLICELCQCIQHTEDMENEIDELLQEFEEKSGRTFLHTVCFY
inactive: vemurafenib -0.018 | [1] 0.001 | barasertib 0.018 | [2] -0.064 | volasertib -0.045 | [3] -0.049 | [5] 0.171 | saracatinib -0.001 | sotrastaurin 0.018 | alvocidib -0.127 | Tubastatin A -0.05 | [6] -0.035 | defactinib -0.026 | [7] -0.032 | encorafenib -0.04 | [8] 0.183 | alisertib -0.016 | [9] -0.013 | gefitinib -0.004
active: [4] -0.325

SLC7A5 (UniProt Q01650)
Sequence of UniProt Q01650 (Q01650 whole entry, looked up): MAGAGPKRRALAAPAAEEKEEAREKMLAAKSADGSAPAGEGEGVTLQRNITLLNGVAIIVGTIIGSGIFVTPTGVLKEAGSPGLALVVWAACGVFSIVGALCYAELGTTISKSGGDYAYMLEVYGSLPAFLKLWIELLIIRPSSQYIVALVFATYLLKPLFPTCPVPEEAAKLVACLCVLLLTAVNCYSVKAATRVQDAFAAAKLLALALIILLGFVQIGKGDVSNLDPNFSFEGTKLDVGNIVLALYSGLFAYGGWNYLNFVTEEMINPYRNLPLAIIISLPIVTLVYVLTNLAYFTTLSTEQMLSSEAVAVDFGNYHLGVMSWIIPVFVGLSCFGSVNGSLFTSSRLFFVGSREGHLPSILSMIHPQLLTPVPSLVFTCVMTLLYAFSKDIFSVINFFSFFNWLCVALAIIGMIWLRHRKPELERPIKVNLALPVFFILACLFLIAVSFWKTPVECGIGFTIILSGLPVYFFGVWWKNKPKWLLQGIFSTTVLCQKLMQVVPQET
active: [4] -0.312
inactive: vemurafenib -0.027 | [1] -0.017 | barasertib -0.038 | [2] -0.031 | volasertib 0.06 | [3] -0.001 | [5] 0.183 | saracatinib 0.056 | sotrastaurin 0.046 | alvocidib -0.142 | Tubastatin A 0.012 | [6] -0.047 | defactinib -0.044 | [7] 0.046 | encorafenib -0.001 | [8] -0.084 | alisertib -0.002 | [9] 0.021 | gefitinib 0.006

SMARCAD1 isoform 2 (UniProt Q9H4L7)
inactive: vemurafenib 0.014 | [1] 0.034 | barasertib 0.021 | [2] -0.039 | volasertib -0.048 | [3] 0.017 | [4] -0.005 | [5] -0.057 | saracatinib 0.008 | sotrastaurin 0.002 | alvocidib -0.007 | Tubastatin A -0.13 | [6] 0.037 | defactinib 0.03 | [7] 0.003 | encorafenib 0.029 | [8] 0.052 | alisertib -0.018 | [9] 0.004 | gefitinib 0.028

SFN (UniProt P31947)
Sequence of UniProt P31947 (P31947 whole entry, looked up): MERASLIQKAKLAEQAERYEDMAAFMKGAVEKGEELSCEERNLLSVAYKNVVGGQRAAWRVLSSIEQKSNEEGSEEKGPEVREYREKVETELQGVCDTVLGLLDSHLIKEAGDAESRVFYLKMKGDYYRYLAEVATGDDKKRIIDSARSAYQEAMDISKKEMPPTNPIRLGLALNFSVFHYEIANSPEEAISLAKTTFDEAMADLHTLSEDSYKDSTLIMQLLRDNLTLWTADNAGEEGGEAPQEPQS
active: [4] 0.521
inactive: vemurafenib -0.038 | [1] 0.003 | barasertib -0.025 | [2] 0.006 | volasertib 0.029 | [3] 0.023 | [5] -0.084 | saracatinib -0.003 | sotrastaurin -0.01 | alvocidib 0.05 | Tubastatin A 0.054 | [6] -0.009 | defactinib 0.052 | [7] -0.017 | encorafenib -0.024 | [8] 0.065 | alisertib 0.076 | [9] 0.008 | gefitinib -0.008

SNRNP40 (UniProt Q96DI7)
Sequence of UniProt Q96DI7 (Q96DI7 whole entry, looked up): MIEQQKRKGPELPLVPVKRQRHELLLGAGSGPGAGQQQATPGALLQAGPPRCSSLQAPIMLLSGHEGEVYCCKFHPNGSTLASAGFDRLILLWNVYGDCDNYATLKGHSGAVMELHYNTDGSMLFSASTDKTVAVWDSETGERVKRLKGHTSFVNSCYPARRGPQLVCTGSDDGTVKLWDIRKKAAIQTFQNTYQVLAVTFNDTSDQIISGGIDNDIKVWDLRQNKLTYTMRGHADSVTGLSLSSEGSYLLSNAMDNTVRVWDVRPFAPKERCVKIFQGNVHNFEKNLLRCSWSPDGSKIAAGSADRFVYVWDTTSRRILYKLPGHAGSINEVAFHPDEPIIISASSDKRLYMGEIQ
inactive: vemurafenib -0.032 | [1] 0.019 | barasertib -0.06 | [2] -0.001 | volasertib -0.024 | [3] -0.033 | [4] -0.115 | [5] 0.058 | saracatinib 0.01 | sotrastaurin -0.013 | alvocidib -0.026 | Tubastatin A 0.021 | [6] -0.019 | defactinib -0.009 | [7] -0.021 | encorafenib -0.025 | [8] -0.01 | alisertib 0.016 | [9] -0.004 | gefitinib -0.01

SOAT1 (UniProt P35610)
Sequence of UniProt P35610 (P35610 whole entry, looked up): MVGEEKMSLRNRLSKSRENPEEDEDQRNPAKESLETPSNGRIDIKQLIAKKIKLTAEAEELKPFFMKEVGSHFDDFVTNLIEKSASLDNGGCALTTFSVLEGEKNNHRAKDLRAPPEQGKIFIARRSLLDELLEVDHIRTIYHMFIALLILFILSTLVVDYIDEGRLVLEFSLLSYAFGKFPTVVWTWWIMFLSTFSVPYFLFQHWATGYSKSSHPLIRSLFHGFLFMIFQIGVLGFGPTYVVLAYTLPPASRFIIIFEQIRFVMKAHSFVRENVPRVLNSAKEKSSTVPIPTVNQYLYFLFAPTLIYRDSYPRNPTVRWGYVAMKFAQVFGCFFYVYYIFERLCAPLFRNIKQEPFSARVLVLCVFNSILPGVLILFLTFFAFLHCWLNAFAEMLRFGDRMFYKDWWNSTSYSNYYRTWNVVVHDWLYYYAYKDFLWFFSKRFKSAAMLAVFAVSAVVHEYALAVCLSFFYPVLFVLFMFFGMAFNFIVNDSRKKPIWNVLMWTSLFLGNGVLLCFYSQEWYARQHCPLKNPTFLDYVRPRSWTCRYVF
inactive: vemurafenib 0.047 | [1] 0.055 | barasertib 0.008 | [2] -0.003 | volasertib -0.009 | [3] -0.061 | [4] -0.063 | [5] -0.062 | saracatinib 0.016 | sotrastaurin 0.019 | alvocidib -0.033 | Tubastatin A 0.086 | [6] 0.036 | defactinib -0.022 | [7] -0.002 | encorafenib 0.065 | [8] 0.123 | alisertib -0.014 | [9] -0.076 | gefitinib 0.047

STOML2 (UniProt Q9UJZ1)
Sequence of UniProt Q9UJZ1 (Q9UJZ1 whole entry, looked up): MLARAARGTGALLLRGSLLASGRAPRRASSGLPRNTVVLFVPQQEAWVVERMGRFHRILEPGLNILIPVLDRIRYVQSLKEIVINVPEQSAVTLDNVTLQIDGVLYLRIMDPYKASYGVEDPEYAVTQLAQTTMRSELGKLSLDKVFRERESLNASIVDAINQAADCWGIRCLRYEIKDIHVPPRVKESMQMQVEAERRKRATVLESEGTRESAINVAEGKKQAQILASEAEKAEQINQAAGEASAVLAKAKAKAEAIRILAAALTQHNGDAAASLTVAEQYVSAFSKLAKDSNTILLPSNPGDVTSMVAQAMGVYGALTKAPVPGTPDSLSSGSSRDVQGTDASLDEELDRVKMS
inactive: vemurafenib 0.026 | [1] 0.009 | barasertib 0.115 | [2] 0.043 | volasertib 0.033 | [3] -0.015 | [4] 0.111 | [5] -0.047 | saracatinib -0.01 | sotrastaurin -0.002 | alvocidib -0.017 | Tubastatin A 0.095 | [6] -0.009 | defactinib 0.017 | [7] 0.022 | encorafenib -0.007 | [8] -0.055 | alisertib -0.004 | [9] 0.052 | gefitinib 0.08

SND1 (UniProt Q7KZF4)
inactive: vemurafenib 0.024 | [1] 0.017 | barasertib 0.021 | [2] -0.099 | volasertib -0.084 | [3] 0.037 | [4] 0.058 | [5] -0.078 | saracatinib 0.014 | sotrastaurin 0.031 | alvocidib 0.009 | Tubastatin A -0.121 | [6] 0.015 | defactinib 0.019 | [7] -0.019 | encorafenib -0.019 | [8] 0.195 | alisertib 0.026 | [9] -0.004 | gefitinib -0.017

STAT2 (UniProt P52630)
Sequence of UniProt P52630 (P52630 whole entry, looked up): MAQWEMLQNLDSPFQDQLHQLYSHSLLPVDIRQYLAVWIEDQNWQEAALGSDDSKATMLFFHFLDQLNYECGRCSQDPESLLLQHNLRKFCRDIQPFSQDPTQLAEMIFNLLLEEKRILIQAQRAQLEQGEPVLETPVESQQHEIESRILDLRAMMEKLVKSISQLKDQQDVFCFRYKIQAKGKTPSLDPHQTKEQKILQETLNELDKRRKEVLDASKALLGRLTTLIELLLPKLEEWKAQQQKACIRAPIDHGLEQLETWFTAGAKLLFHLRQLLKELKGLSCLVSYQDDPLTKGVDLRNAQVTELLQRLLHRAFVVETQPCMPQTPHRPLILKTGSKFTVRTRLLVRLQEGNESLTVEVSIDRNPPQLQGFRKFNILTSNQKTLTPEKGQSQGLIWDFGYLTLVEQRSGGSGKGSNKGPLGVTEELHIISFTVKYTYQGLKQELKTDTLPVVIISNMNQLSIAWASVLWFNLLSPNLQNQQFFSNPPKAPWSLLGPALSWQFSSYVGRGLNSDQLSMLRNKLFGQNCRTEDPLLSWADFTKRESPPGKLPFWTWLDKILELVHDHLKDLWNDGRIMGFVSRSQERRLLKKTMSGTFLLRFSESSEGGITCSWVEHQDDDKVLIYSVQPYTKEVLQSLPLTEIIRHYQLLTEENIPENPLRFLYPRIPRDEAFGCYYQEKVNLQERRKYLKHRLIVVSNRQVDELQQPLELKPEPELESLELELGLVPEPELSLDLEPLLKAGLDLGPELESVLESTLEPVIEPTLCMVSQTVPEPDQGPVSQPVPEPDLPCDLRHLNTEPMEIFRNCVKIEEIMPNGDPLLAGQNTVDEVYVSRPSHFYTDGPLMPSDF
inactive: vemurafenib 0.04 | [1] 0.026 | barasertib -0.021 | [2] -0.03 | volasertib -0.047 | [3] 0.033 | [4] -0.011 | [5] -0.164 | saracatinib -0.009 | sotrastaurin 0.029 | alvocidib 0.02 | Tubastatin A -0.183 | [6] 0.016 | defactinib -0.03 | [7] -0.018 | encorafenib 0.023 | [8] -0.014 | alisertib 0.006 | [9] 0.004 | gefitinib -0.023

SSNA1 (UniProt O43805)
Sequence of UniProt O43805 (O43805 whole entry, looked up): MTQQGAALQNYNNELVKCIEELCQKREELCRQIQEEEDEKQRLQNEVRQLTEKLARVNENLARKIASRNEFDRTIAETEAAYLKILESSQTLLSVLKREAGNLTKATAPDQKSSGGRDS
inactive: vemurafenib -0.067 | [1] -0.022 | barasertib 0.134 | [2] 0.075 | volasertib 0.027 | [3] 0.016 | [4] -0.005 | [5] -0.002 | saracatinib 0.013 | sotrastaurin 0.004 | alvocidib 0.016 | Tubastatin A 0.038 | [6] 0.043 | defactinib -0.036 | [7] 0.109 | encorafenib 0.023 | [8] -0.115 | alisertib 0.027 | [9] -0.014 | gefitinib 0.013

SLC27A4 (UniProt Q6P1M0)
Sequence of UniProt Q6P1M0 (Q6P1M0 whole entry, looked up): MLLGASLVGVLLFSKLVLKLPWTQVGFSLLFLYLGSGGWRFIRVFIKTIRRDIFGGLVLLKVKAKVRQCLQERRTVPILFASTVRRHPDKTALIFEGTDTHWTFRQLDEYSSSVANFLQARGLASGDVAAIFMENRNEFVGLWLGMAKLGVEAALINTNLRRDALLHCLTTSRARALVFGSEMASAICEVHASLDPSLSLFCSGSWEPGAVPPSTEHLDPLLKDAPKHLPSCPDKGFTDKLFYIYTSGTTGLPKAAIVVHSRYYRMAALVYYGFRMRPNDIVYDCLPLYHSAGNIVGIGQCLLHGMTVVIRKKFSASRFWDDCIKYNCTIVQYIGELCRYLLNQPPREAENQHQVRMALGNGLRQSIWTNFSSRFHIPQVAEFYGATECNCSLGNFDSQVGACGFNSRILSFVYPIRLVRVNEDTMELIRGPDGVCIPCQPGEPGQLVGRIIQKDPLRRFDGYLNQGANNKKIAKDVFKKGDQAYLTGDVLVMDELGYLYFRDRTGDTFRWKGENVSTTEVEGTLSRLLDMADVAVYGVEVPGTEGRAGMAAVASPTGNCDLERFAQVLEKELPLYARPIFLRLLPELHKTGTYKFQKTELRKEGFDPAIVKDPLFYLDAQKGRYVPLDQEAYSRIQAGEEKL
inactive: vemurafenib -0.042 | [1] 0.127 | barasertib -0.015 | [2] -0.028 | volasertib -0.106 | [3] 0 | [4] -0.066 | [5] -0.008 | saracatinib -0.023 | sotrastaurin 0.083 | alvocidib -0.019 | Tubastatin A -0.021 | [6] -0.009 | defactinib -0.157 | [7] -0.062 | encorafenib 0.135 | [8] 0.006 | alisertib 0.039 | [9] 0.062 | gefitinib -0.067

TAF9 (UniProt Q16594)
Sequence of UniProt Q16594 (Q16594 whole entry, looked up): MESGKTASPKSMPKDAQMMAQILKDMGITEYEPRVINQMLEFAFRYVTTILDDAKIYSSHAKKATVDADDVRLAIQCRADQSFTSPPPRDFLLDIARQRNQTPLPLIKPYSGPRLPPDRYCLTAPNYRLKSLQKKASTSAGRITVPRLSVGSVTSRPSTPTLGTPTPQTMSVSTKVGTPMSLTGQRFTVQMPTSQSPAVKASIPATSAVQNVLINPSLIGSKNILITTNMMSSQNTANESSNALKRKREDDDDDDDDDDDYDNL
inactive: vemurafenib -0.028 | [1] -0.092 | barasertib -0.001 | [2] -0.031 | volasertib 0.063 | [3] 0.002 | [5] -0.006 | saracatinib 0.056 | sotrastaurin -0.001 | alvocidib 0.032 | Tubastatin A -0.026 | [6] 0.014 | defactinib -0.03 | [7] -0.004 | encorafenib 0.099 | [8] -0.041 | alisertib 0.004 | [9] 0.038 | gefitinib 0.084
active: [4] 0.238
